Only some compounds are listed: those with a hit (about 28% of all), similar ones and a draw of the others.
CYP2C19 activ – increases human CYP2C19 enzyme activity; 96,000 tested, under 10 active; recombinant CYP2C19, luciferin-H EGE luminescence; active compounds read high; 0 = fully inhibited enzyme, 1 = untreated enzyme; activation factor at 5 µM;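 active means activation factor of at least 2 at 5 µM in the primary screen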;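 further: 0 = wells with 2.5 mM tranylcypromine and 1 = vehicle-only wells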
Target sequence (P33261 whole entry, looked up): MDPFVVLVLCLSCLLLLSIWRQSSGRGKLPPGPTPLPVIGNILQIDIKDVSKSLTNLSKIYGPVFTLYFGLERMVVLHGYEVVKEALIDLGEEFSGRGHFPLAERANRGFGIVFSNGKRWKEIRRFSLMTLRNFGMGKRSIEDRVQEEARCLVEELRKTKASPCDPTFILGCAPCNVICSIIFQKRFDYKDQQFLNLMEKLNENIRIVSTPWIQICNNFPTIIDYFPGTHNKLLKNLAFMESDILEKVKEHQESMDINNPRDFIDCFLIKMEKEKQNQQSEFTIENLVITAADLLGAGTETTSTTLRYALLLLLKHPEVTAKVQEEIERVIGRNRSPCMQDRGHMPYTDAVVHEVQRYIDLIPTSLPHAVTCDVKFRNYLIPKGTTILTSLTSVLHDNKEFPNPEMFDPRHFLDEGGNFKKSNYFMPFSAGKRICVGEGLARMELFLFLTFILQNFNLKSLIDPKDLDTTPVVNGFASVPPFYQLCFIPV
CYP2C9 act – increases human cytochrome P450 2C9 activity; P11712; recombinant CYP2C9, luciferin-H conversion, luminescence; active compounds read high; factor 1 = untreated enzyme, 0 = blocked; activation factor at 5 µM; hit rate 1.4% among 96,000; AID 1024;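 active means activation factor of 2 or more for CYP2C9 at a 5 µM dose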;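 further: 0 = sulfaphenazole-blocked wells and 1 = vehicle-only wells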
PLK1 inh – blocks human PLK1 kinase activity | recombinant PLK1 kinase, TR-FRET peptide phosphorylation | inhibition, % at 10 µM | hit rate 0.53% among 97,000 | AID 619;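 active means inhibition of 50% or more in the single-concentration screen; inactive means inhibition below 50%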;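 further: 0% = DMSO max control and 100% = H-89 dihydrochloride min control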
CYP2C9 inh – blocks human cytochrome P450 2C9 | P11712 | CYP2C9 Supersomes, luciferin-H conversion, luminescence | inhibition, % at 5 µM | hit rate 20% among 96,000;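 active means blocking of liver enzyme CYP2C9 beyond about 50% at 5 µM, limit read from the data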
PLK1 PBD inh – inhibitors of human Plk1 polo box domain binding | P53350 | Plk1 PBD phosphopeptide binding, fluorescence polarization | inhibition, %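 (tested at about 20 µM)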 | hit rate 0.13% among 97,000 | AID 693; in the data active means inhibition above about 34%, passing the limit was not always enough
CYP2C19 inh – inhibitors of human CYP2C19. CYP2C19 Supersomes, luciferin-H EGE luminescence, 30 min. inhibition, % at 5 µM. hit rate 21% among 96,000;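 active means CYP2C19 inhibition above a set limit at 5 µM in the primary screen, cut at about 50% in these data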;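 further: plate controls were negative control wells for no effect and 2.5 mM tranylcypromine positive control for full effect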
* hit, by the source's call; / = no result shown.

SMILES	CYP2C19 activ	CYP2C9 act	PLK1 inh	CYP2C9 inh	PLK1 PBD inh	CYP2C19 inh
NC(=O)c1ccsc1NC(=O)c1nc(-c2ccccc2)n(-c2ccccc2)n1	0.7	0.4	/	61*	/	30
C=CCNC(=O)c1onc(CSc2ccc(C)c(C)c2)c1C(=O)O	0.1	0.1	-13	88*	-5	94*
O=C(Cc1ccc(Br)cc1)c1ccc(O)cc1O	0.3	0.5	-7	54*	25	71*
Cc1nn(C(C)(C)C)c(OC(=O)c2ccc3c(c2)OCO3)c1Sc1ccccc1	0.7	0.6	-17	42	6	27
O=C(CCn1cccc1)NC1CCCc2ccccc21 (stereo not given)	0.9	1	-5	2	-18	12
O=C(CSc1nc(C2CC2)nc2ccccc12)NCc1ccc2c(c1)OCO2	0.5	0.1	-7	88*	-20	47
Cc1nn(-c2ccc3nnc(Br)n3n2)c(C)c1Br	0.9	0.8	-8	20	-11	8
Cc1ccccc1N1CCN(C(=O)CN2C(=O)c3ccccc3C2=O)CC1	0.8	0.9	/	12	/	17
COc1ccc(OC)c(NC(=O)C23CCC(C)(C(=O)C2)C3(C)C)c1 (stereo not given)	0.7	2.3*	-8	-130	3	28
COc1cc2cc(CN(CCO)S(=O)(=O)c3ccccc3Cl)c(=O)[nH]c2cc1OC	0.9	0.4	/	55*	/	12
Clc1ccc(-c2nnc3n2CCCC3)cc1Cl	1.1	1.2	-18	-16	-3	-14
CCOc1ccccc1C(=O)N1CCC(C(=O)c2ccc(F)cc2)CC1	/	/	-7	/	-13	/
CCOC(=O)C1=C(C)NC(=S)NC1c1ccc(-c2cccc(Cl)c2C)o1 (stereo not given)	0.8	0.5	-10	50*	10	22
O=C(O)c1ccc(COc2ccc(/C=N/NC(=O)c3cccs3)cc2)cc1	1	0.9	-5	8	-24	-2
CNCc1ccccc1OCC(=O)Nc1ccccc1OC	0.4	1.4	-6	-36	-14	64*
CCOC(=O)CNC(=O)CN1CCCN(S(=O)(=O)c2ccc(Br)s2)CC1	0.9	1.2	-7	-20	14	14
C/C=C/c1ccc(OCCCn2cncn2)c(OC)c1	0.1	0.5	-13	50*	6	89*
COCCNC(=O)c1ccccc1NC(=O)c1ccccc1N(C)S(=O)(=O)c1ccc(C)cc1	0.2	0.1	-11	95*	18	84*
O=C(CC(NC(=O)c1ccccc1Cl)c1ccccc1)Nc1ccc2c(c1)OCO2 (stereo not given)	0.7	0.8	-4	18	-6	27
CC(SC1CCCC1)C(=O)NC(C)(C#N)C(C)C (stereo not given)	0.8	0.9	-10	6	-9	16
O=C(Nc1nnc(-c2cccs2)o1)c1cccc(C(F)(F)F)c1	0.9	0.4	61*	59*	12	10
Cc1ccc2nc(-c3ccc(NC(=O)CSc4ccccc4)cc3)[nH]c2c1	0.7	0.4	-7	59*	8	35
Cc1ccc(S(=O)(=O)c2nc(C)c3c(n2)CCC3)cc1	0.6	2.2*	-7	-117	17	36
COc1ccc(-c2ccc(C#N)c(OC(=O)c3c(Cl)cccc3Cl)n2)cc1	1.1	0.8	-2	23	-6	-10
O=c1c2cnn(-c3ccccc3)c2ncn1Cc1ccccc1	/	/	-10	/	-9	/
SMILES	CYP2C19 activ	CYP2C9 act	PLK1 inh	CYP2C9 inh	PLK1 PBD inh	CYP2C19 inh
COc1ccc(C(C(=O)NC(C)(C)C)N(Cc2ccco2)C(=O)CCC(=O)Nc2cc(C)on2)cc1 (stereo not given)	0.6	0.3	-13	69*	27	38
CCn1cc(C(=O)NCCCN2CCC(C)CC2)c(=O)c2cc(S(=O)(=O)N3CCCC3)ccc21	1	0.9	/	14	/	-5
CCN1C(=O)C(NC(C)=O)c2cc(Br)ccc21 (stereo not given)	1.1	1.2	-2	-16	-1	-14
COc1ccc(NC(=O)CC2C(=O)N(c3ccc(OC)cc3)C(=O)N2C(C)C)cc1 (stereo not given)	0.4	0.7	2	27	-1	56*
O=C(NCc1ccco1)C1CCN(S(=O)(=O)Cc2ccccc2)CC1	/	/	-9	/	10	/
O=[N+]([O-])c1cc2c(c(CSc3nnc(Nc4ccccc4)s3)c1)OCOC2	1	0.9	-9	9	-10	1
C=CCOc1ccc(C2C(C#N)=C(N)N(Nc3ccccc3)C3=C2C(=O)CCC3)cc1OC (stereo not given)	0.9	0.3	-10	70*	-16	14
COc1ccc(Cl)cc1N1CCN(CCNC(=O)Nc2ccccc2C)CC1	1	1.5	-11	-51	-22	-4
CN(C)NC(=S)Nc1ccc(Cl)cc1	0.1	0.8	-8	24	-4	91*
CC(C)NC(=O)CSc1nc(Cc2cccs2)nc2ccccc12	0.5	0.7	-10	33	-22	50
COc1ccc(-c2cn3ccc4ccccc4c3n2)cc1	/	/	-11	/	-16	/
Cc1ccc2nc(-c3ccccc3Cl)cc(C(=O)Nc3cc(C)on3)c2c1	0.2	0	-6	99*	-16	82*
COC(=O)C1=CN(C)C=C(C(=O)OC)C1c1ccc(O)c(OC)c1	1.1	1	-4	-4	7	-7
CN=C(c1ccco1)n1c(=S)nc(-c2ccco2)n(C)c1=S	0.2	0.3	-19	66*	15	79*
CC1=C(C#N)C(NC(=O)c2ccc(C)cc2)(C(F)(F)F)C(=O)N1 (stereo not given)	0.1	0.8	-5	17	-8	92*
CCN(CC(=O)Nc1ccc(S(N)(=O)=O)cc1)S(=O)(=O)c1cc(C)ccc1OC	1.1	0	0	97*	8	-5
COc1ccc(-c2n[nH]c(=S)n2CC(C)C)cc1	0.2	0.4	-9	56*	-1	78*
CCOC(=O)C1CCCN(CCCc2ccccc2)C1 (stereo not given)	0.2	0.8	-6	20	1	80*
CC(C)C(NS(=O)(=O)c1cccc2nsnc12)C(=O)N1CCc2ccccc2C1 (stereo not given)	0.8	0.6	-10	41	23	24
Cc1ccc2[nH]c(=O)c(CN(CCO)Cc3nnnn3CCc3ccccc3)cc2c1	0.3	0.5	-9	50	-2	71*
COc1ccc(N2C(=O)C(Cl)=C(NCc3ccccc3)C2=O)cc1	0	0	-6	96*	-3	99*
c1ccc2[nH]c(CSc3nc4ccccc4o3)nc2c1	0	0.3	-22	70*	2	100*
CCOC(=O)c1c(NC(=O)CSc2nnc(CNC(=O)c3ccco3)n2C)sc2c1CCC2	1	0.3	-13	70*	1	2
COc1ccc2c(C)cc(SCC(=O)N3CCOCC3)nc2c1	0.3	0.6	-6	35	-81	68*
O=C(Nc1cccc2c1CCCC2)C1CCCN(S(=O)(=O)c2cccc3nonc23)C1 (stereo not given)	0.9	0.8	2	16	23	8
Cc1nccn1CC(O)COC1CCCCC1 (stereo not given)	1	1.1	-6	-9	14	0
COc1ccccc1NC(=O)CNS(=O)(=O)c1ccccc1	0	1.5	-12	-54	-8	96*
Cc1cc(N)n(-c2ccc3ccccc3c2)n1	0.9	1	-5	1	-17	12
C=CCn1c(SCc2nc3ccccc3nc2C)nnc1-c1ccoc1C	0	1.4	2	-39	-2	95*

Screening results as filed in PubChem.
